Values joined by “and” are separate entries in the source; they are usually repeats but may differ in a detail not shown here. Equal values may be shown once. Inconclusive results are not listed. Active and inactive are the calls of the source. Unless noted, calls follow the shape of the dose curve; as a rule, active = well fitted curve in the direction sought with a large enough effect in the repeat runs; inconclusive = weak or mixed curves; inactive = no such curve, though single readings can be large; an effect the other way counts as inactive or inconclusive.

Experiment [1] in a line: qHTS assay to identify aromatase inhibitors - cell viability counter screen (AID 743084).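 Also: cells stimulated with testosterone during compound exposure; nearly all actives have a fitted effect of over 55% in size.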
A short description of experiment [2]: qHTS assay to identify small molecule that activate the aryl hydrocarbon receptor (AhR) signaling pathway - cell viability counter screen (AID 743086).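 Also: HepG2 liver cells carrying the AhR DRE luciferase reporter; series mostly up to about 70 µM; nearly all actives have a fitted effect of over 45% in size.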 Summed up: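 HepG2-AhR-luc (HG2L7.5c1) cells, 4000/well, were preincubated 5 h at 37C, exposed to compound in qHTS format for 24 hr at 37C, then given CellTiter-Fluor for 30 min; viability was read as fluorescence in the reporter wells.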
In general terms: Quantitative high-throughput screening tests each substance at several concentrations.

The nature of experiment [3]: qHTS assay to identify small molecule antagonists of the peroxisome proliferator-activated receptor gamma (PPARg) signaling pathway - cell viability counter screen (AID 743194). Also: nearly all actives have a fitted effect of over 55% in size. Also: potency is read from the fitted curve at half-maximal effect. The gist of the method: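 PPARg-UAS-bla HEK293H cells were plated, rested 5 h at 37 C, then treated with compounds plus rosiglitazone (50 nM final) for 17 h at 37 C; viability was then read by CellTiter-Glo luminescence after 30 min at room temperature.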

Experiment [4] is described as follows: qHTS assay for small molecule agonists of the antioxidant response element (ARE) signaling pathway (AID 743202; active = well fitted activation curve with a large enough effect in the signal ratio in the repeat runs, not every such curve was filed as active; the % refers to the signal ratio). Summed up:
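Compounds delivered in DMSO to ARE-bla HepG2 cells (2,000 cells/well, pre-incubated 5 h) and left 16 h at 37 C. LiveBLAzer B/G FRET substrate then added for 2 h at RT before fluorescence reading.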

The nature of experiment [5]: qHTS assay for small molecule activators of the heat shock response signaling pathway - cell viability counter screen (AID 743209). Also: nearly all actives have a fitted effect of over 50% in size. Also: potency is read from the fitted curve at half-maximal effect. The gist of the method: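 HSE-bla HeLa cells plated overnight, then exposed to Tox21 compounds (23 nL in DMSO) for 5 h at 37 C. After the bla reporter read, CellTiter-Glo was added in the same wells and luminescence read after 30 min at room temperature.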

Experiment [6] in a line: qHTS assay to identify small molecule agonists of the peroxisome proliferator-activated receptor delta (PPARd) signaling pathway - cell viability counter screen (AID 743211). Also: nearly all actives have a fitted effect of over 55% in size. Also: potency is read from the fitted curve at half-maximal effect. The gist of the method: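 Read-out: CellTiter-Glo luminescence, 30 min RT, measured in the same wells as the beta-lactamase reporter. Cells: GeneBLAzer PPAR delta UAS-bla HEK293H, 3000 cells/well, compound exposure 17 h at 37C.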

Experiment [7] in a line: qHTS assay to identify small molecule antagonists of the peroxisome proliferator-activated receptor delta (PPARd) signaling pathway - cell viability counter screen (AID 743213). Also: nearly all actives have a fitted effect of over 50% in size. Also: potency is read from the fitted curve at half-maximal effect. Summed up: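 HEK293H cells with the PPARd UAS-bla reporter, co-treated 17 h at 37 C with compounds and L165041 (300 nM final), were lysed with CellTiter-Glo. Luminescence indicated viable cell content.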

Experiment [8] in a line: qHTS assay to identify small molecule agonists of the farnesoid-X-receptor (FXR) signaling pathway - cell viability counter screen (AID 743218). Also: nearly all actives have a fitted effect of over 45% in size. Also: potency is read from the fitted curve at half-maximal effect. Summed up:
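FXR-UAS-bla HEK 293T cells exposed to compounds for 16 h at 37C. Cytotoxicity read in the same wells by CellTiter-Glo luminescence after 30 min at room temperature, following the beta-lactamase FRET read.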

Experiment [9] in a line: qHTS assay to identify small molecule antagonists of the farnesoid-X-receptor (FXR) signaling pathway - cell viability counter screen (AID 743221; active = well fitted cell-killing curve with a large enough effect in the repeat runs, not every such curve was filed as active; also: nearly all actives have a fitted effect of over 50% in size). Summed up:
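HEK 293T FXR-bla cells, 5 h pre-incubation; compound + CDCA 50 uM final, 16 h, 37 C; beta-lactamase FRET read first, then CellTiter-Glo luminescence, 30 min RT.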

The target of experiment [10] is Vitamin D3 receptor (Homo sapiens) (UniProt P11473). Kind of experiment: qHTS assay to identify small molecule agonists of the vitamin D receptor (VDR) signaling pathway (AID 743222; calls by dose curve). The gist of the method:
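VDR-bla cells plated 4 h at 37 C, then exposed to compounds for 16 h at 37 C. Beta-lactamase reporter activity measured by fluorescence after 2 h room-temperature loading with LiveBLAzer B/G FRET substrate.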

Experiment [11] shares this target. Kind of experiment: qHTS assay to identify small molecule antagonists of the vitamin D receptor (VDR) signaling pathway (AID 743223; active = well fitted inhibition curve with a large enough effect in the signal ratio in the repeat runs, not every such curve was filed as active; the % refers to the signal ratio). Summed up:
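Beta-lactamase reporter read-out: FRET substrate fluorescence after 2 h at room temperature, following 16 h exposure of VDR-bla cells to test compound plus 3 nM (final) 1alpha,25-dihydroxyvitamin D3 agonist at 37C.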

For experiment [12], the target named is Peroxisome proliferator-activated receptor gamma (Homo sapiens) (UniProt P37231). Put plainly: qHTS assay to identify small molecule agonists of the peroxisome proliferator-activated receptor gamma (PPARg) signaling pathway (AID 743094; active = well fitted activation curve with a large enough effect in the signal ratio in the repeat runs, not every such curve was filed as active; the % refers to the signal ratio). The gist of the method: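 GeneBLAzer PPARg UAS-bla HEK293H cells were plated, rested 5 h, then exposed to compounds for 17 h at 37C. Beta-lactamase activity was read by LiveBLAzer B/G FRET substrate fluorescence after 1 h at room temperature.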
Peroxisome proliferator-activated receptor gamma (Homo sapiens), sequence (P37231 whole entry, looked up): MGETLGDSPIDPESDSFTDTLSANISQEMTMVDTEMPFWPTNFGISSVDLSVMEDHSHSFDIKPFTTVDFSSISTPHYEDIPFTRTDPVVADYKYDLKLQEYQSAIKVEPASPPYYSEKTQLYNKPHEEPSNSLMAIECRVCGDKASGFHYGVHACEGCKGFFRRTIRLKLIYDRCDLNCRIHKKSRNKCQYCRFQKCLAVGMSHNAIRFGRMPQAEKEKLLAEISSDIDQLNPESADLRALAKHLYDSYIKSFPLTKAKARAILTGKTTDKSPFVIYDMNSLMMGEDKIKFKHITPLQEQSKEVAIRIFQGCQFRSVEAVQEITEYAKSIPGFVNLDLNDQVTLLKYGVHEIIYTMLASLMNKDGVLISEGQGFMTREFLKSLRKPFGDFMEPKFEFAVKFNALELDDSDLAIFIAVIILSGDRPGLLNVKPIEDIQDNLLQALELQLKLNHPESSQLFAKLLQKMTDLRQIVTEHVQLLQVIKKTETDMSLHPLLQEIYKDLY

Experiment [13] in a line: qHTS assay for small molecule agonists of the antioxidant response element (ARE) signaling pathway - cell viability counter screen (AID 743203; calls by dose curve; also: nearly all actives have a fitted effect of over 55% in size; also: potency is read from the fitted curve at half-maximal effect). The gist of the method:
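ARE-bla HepG2 cells were plated, rested 5 h at 37C/5% CO2, then exposed to compounds in DMSO for 16 h. Viability was read as CellTiter-Glo luminescence after 30 min at room temperature, in the same wells as the ARE screen.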

Experiment [14] deals with Bile acid receptor (Homo sapiens) (UniProt Q96RI1). Put plainly: qHTS assay to identify small molecule antagonists of the farnesoid-X-receptor (FXR) signaling pathway (AID 743217; active = well fitted inhibition curve with a large enough effect in the signal ratio in the repeat runs, not every such curve was filed as active; the % refers to the signal ratio). The gist of the method: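 FXR-UAS-bla HEK 293T cells (beta-lactamase reporter) given compound plus chenodeoxycholic acid (50 uM final), 16 h at 37C. LiveBLAzer B/G FRET substrate added for 2 h at room temperature; fluorescence read.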
Bile acid receptor (Homo sapiens), sequence (Q96RI1 whole entry, looked up): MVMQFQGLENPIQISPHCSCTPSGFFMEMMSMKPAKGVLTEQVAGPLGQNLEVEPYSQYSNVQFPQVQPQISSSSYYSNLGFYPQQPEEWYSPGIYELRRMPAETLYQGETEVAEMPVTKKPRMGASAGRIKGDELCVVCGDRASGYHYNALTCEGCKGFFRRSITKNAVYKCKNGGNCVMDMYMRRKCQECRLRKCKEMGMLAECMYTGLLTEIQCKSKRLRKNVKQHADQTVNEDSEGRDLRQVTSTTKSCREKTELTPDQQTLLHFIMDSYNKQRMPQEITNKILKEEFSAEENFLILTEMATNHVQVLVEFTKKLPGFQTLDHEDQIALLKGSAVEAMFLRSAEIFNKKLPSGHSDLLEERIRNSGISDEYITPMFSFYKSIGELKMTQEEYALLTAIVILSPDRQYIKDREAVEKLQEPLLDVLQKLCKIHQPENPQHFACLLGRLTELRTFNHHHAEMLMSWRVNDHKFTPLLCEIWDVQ

The target is the same in experiment [15]. Kind of experiment: qHTS assay to identify small molecule agonists of the farnesoid-X-receptor (FXR) signaling pathway (AID 743220; active = well fitted activation curve with a large enough effect in the signal ratio in the repeat runs, not every such curve was filed as active; the % refers to the signal ratio). The gist of the method:
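Beta-lactamase reporter under UAS control in GeneBLAzer FXR HEK 293T cells (5000/well) measured with LiveBLAzer FRET substrate after 2 h at room temperature. Compound exposure lasted 16 h at 37C.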

In experiment [16] the target is Aryl hydrocarbon receptor (Homo sapiens) (UniProt P35869). Put plainly: qHTS assay to identify small molecule that activate the aryl hydrocarbon receptor (AhR) signaling pathway (AID 743085). Also: nearly all actives have a fitted effect of over 15% in size. Also: potency is read from the fitted curve at half-maximal effect.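 As to activation: HG2L7.5c1 human HepG2 liver cells with stably integrated DRE-driven firefly reporter; series mostly up to about 70 µM.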 Summed up:
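Luminescence read-out: ONE-Glo reagent, 30 min at room temperature, in HG2L7.5c1 HepG2 reporter cells treated 24 h at 37C. Viability was measured beforehand by CellTiter-Fluor fluorescence after 30 min at 37C.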

Experiment [17] deals with Peroxisome proliferator-activated receptor delta (Homo sapiens) (UniProt Q03181). Kind of experiment: qHTS assay to identify small molecule agonists of the peroxisome proliferator-activated receptor delta (PPARd) signaling pathway (AID 743212; calls by dose curve). Summed up:
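A PPARd-bla HEK293H line with beta-lactamase under an Upstream Activator Sequence is treated with compounds at 37 C. Substrate loading for 2 h at room temperature precedes the fluorescence measurement.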

Experiment [18] shares this target. Put plainly: qHTS assay to identify small molecule antagonists of the peroxisome proliferator-activated receptor delta (PPARd) signaling pathway (AID 743215; active = well fitted inhibition curve with a large enough effect in the signal ratio in the repeat runs, not every such curve was filed as active; the % refers to the signal ratio;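 also: cells stimulated with agonist L165041 at 300 nM final during compound exposure; series mostly up to about 62 µM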). The gist of the method:
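PPARd-bla HEK293H cells (UAS-bla reporter) preincubated 5 h, then given compound plus 300 nM final L165041 agonist for 17 h at 37 C. Beta-lactamase activity read by LiveBLAzer B/G FRET substrate fluorescence after 2 h at room temperature.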

Experiment [19] in a line: qHTS assay for small molecule activators of the heat shock response signaling pathway (AID 743210; active = well fitted activation curve with a large enough effect in the signal ratio in the repeat runs, with a control signal flat, not every such curve was filed as active; the % refers to the signal ratio;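 also: HeLa cells with beta-lactamase reporter driven by heat shock elements; series mostly up to about 63 µM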). Summed up:
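Reporter gene assay: HeLa cells stably bearing an HSE-bla construct, compound treatment 5 h at 37 C, LiveBLAzer substrate 2.5 h at RT, fluorescence intensity.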

Experiment [20] deals with Peroxisome proliferator-activated receptor gamma (Homo sapiens) (UniProt P37231). Put plainly: qHTS assay to identify small molecule antagonists of the peroxisome proliferator-activated receptor gamma (PPARg) signaling pathway (AID 743191; calls by dose curve; also: series mostly up to about 63 µM; nearly all actives have a fitted effect of over 30% in size). The gist of the method:
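GeneBLAzer PPARg UAS-bla HEK293H cells carrying a UAS-driven beta-lactamase reporter were plated at 3000 cells/well, preincubated 5 h at 37C, then given compound for 17 h at 37C; LiveBLAzer B/G FRET substrate was read after 1 h at room temperature.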

Peroxisome proliferator-activated receptor delta (Homo sapiens), sequence (Q03181 whole entry, looked up): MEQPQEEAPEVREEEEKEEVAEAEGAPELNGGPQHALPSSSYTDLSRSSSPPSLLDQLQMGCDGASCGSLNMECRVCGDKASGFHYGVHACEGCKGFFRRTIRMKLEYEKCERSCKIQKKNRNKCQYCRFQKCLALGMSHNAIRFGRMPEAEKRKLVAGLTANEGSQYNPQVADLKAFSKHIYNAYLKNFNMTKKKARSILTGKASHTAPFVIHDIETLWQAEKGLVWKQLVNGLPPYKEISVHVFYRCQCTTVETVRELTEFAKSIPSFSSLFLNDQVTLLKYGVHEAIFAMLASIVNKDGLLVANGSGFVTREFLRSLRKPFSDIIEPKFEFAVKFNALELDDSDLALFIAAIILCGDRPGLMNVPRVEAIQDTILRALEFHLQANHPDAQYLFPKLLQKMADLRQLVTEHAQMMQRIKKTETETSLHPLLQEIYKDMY
Aryl hydrocarbon receptor (Homo sapiens), sequence (P35869 whole entry, looked up): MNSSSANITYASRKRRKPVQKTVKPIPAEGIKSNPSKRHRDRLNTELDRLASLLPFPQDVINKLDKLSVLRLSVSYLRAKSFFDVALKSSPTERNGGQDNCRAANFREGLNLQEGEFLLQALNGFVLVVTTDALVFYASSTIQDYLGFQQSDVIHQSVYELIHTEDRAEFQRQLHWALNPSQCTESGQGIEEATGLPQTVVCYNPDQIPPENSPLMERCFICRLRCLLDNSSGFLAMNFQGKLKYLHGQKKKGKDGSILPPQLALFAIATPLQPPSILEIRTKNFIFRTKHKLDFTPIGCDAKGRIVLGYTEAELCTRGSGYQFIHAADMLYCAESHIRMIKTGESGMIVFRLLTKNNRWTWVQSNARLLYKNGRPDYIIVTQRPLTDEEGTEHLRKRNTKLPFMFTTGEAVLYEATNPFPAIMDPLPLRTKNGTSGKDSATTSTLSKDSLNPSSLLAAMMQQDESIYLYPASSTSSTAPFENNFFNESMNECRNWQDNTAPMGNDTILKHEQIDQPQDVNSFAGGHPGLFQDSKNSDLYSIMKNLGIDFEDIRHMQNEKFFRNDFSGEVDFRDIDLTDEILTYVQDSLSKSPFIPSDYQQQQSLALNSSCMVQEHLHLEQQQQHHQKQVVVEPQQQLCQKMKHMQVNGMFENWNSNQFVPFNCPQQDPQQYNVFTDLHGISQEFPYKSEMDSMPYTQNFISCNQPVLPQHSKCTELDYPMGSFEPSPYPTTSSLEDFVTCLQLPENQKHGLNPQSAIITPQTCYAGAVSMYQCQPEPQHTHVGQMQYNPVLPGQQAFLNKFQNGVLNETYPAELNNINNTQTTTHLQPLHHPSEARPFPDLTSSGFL
Vitamin D3 receptor (Homo sapiens), sequence (P11473 whole entry, looked up): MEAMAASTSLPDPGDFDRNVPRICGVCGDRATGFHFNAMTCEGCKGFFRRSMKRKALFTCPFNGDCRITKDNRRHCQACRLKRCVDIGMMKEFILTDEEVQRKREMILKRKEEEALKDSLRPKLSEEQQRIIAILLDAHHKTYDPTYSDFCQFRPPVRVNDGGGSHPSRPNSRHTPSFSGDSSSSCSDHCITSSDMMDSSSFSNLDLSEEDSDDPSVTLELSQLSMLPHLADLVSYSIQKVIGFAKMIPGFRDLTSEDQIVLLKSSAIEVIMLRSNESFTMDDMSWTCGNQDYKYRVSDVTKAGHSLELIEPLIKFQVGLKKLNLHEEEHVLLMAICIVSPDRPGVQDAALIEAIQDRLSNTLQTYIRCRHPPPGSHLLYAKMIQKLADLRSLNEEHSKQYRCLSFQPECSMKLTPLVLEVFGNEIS

`NCCCC(O)(P(=O)(O)O)P(=O)(O)O`: the Potency entry in experiment [1], in [2], in experiment [3], in [4], in [5] and in experiment [6] was “inactive” in each case. Besides, the Potency result in experiment [7], in [8], in experiment [9], in experiment [10] and in experiment [11] was “inactive” in each case.

Regarding `Cc1c(C)n(Cc2ccccc2)c2ccc(C(=O)OCCN(C)C)cc12`, the Potency entry in experiment [1], in [12], in [3], in experiment [13], in [5] and in [14] was “inactive” each time. In addition, the Potency result in [15], in [9], in experiment [10] and in experiment [11] was “inactive” each time. For the same compound, in experiment [6], the Potency is 26.6 µM (active).

Consider `CCC(C)(C)c1cc(O)c(C(C)(C)CC)cc1O`, for which the Potency result in experiment [16], in experiment [2], in experiment [7], in experiment [18], in experiment [9] and in experiment [10] was “inactive” in each case. The Potency in [3] was 21.9 µM (active); in [13] it was 54.5 µM (active); in experiment [5], 38.9 µM (active). In experiment [17], the compound was classed as inactive.

With `COc1ccccc1OCCNCC(O)COc1cccc2[nH]c3ccccc3c12` (stereo not given), the Potency is 21.1 µM (active) in experiment [16], 23.7 µM (active) in experiment [6] and 26.6 µM (active) in experiment [8]. Also, the Potency entry in experiment [2], in experiment [12], in experiment [5], in [19], in experiment [15] and in experiment [10] was “inactive” each time.

In the case of `CCCN(CCc1cccs1)[C@H]1CCc2c(O)cccc2C1`, the Potency result in [1], in [2], in [12], in experiment [3], in experiment [4] and in [13] was “inactive” each time. Moreover, the Potency entry in [5], in experiment [19], in [7], in experiment [18] and in experiment [9] was “inactive” each time. Moreover, the compound was classed as inactive in experiment [17].

For `CCOC(=O)N1CCC(=C2c3ccc(Cl)cc3CCc3cccnc32)CC1`, the Potency entry in [1], in experiment [5], in [15] and in [10] was “inactive” each time. Moreover, the Potency in experiment [3] was 49 µM (active) and 26.6 µM (active); in experiment [13] it was 30.6 µM (active); in [6], 27.5 µM (active) and 29.8 µM (active); in experiment [7], 43.6 µM (active).

For `ClC/C=C\CCl`, the Potency entry in [1], in experiment [12], in [20], in experiment [3], in experiment [13] and in experiment [5] was “inactive” in each case. Also, the Potency entry in experiment [19], in [6], in experiment [7], in experiment [18], in experiment [9] and in [10] was “inactive” in each case. The Potency result in [11] was “inactive”. Also, the call in [17] was inactive.

For the compound `CC1=C(/C=C/C(C)=C/C=C/C(C)=C\C=O)C(C)(C)CCC1`, the Potency result in experiment [16], in experiment [2] and in [3] was “inactive” in each case. In addition, the Potency was 51.6 µM (active) in experiment [13] and 41.3 µM (active) in experiment [6].

These data come from PubChem BioAssay (Tox21).
